High-throughput results deposited in PubChem BioAssay by National Center for Advancing Translational Sciences (NCATS).
The list is not random: actives were taken first. Their share in the collection is about 1.9%.
PINK1 expr mod = changes PINK1 expression. PINK1 immunofluorescence, high-content cytometry, 24 h. Potency, µM (doses to about 76.6 µM), for inactives: top-dose activation (PINK1 increase), actives largely listed as activators. 410,000 compounds, 0.2% hits; active = well fitted activation curve with a large enough effect; inconclusive = small, poorly fitted or top-dose-only effect; cell line not stated here; note: potency is the fitted concentration of half-maximal effect; % of control where 0% means no effect; nearly all actives have a fitted effect of over 65% in size
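Compound titrations (5 concentrations, 24 h) on a stable cell line; DMSO and CCCP controls. Endpoint: fixed-cell PINK1 immunofluorescence with mitochondrial, cell and nuclear markers, scanned by microplate cytometer.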
Epigenetic reg = epigenetic control regulation, reporter derepression; 280,000 compounds, 0.2% hits; murine LDR cells, GFP reporter derepression, 30 h; Potency, µM (highest dose often 53.9 µM), for the others: at the top dose GFP activation, hits mostly activators; note: potency is the fitted concentration of half-maximal effect; % of control where 0% means no effect; nearly all actives have a fitted effect of over 60% in size
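In this reporter-derepression format, murine cells bearing a silenced integrated CMV-GFP locus incubate with test compound (30 h, 37 C), then are washed and imaged; fluorescent objects of 20–120 um count as induced cells.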
Menin MLL FP TR = displaces Texas Red mutant MLL peptide from human menin; 270,000 compounds, 0.23% hits; O00255; Menin + Texas Red MLL mutant peptide, fluorescence polarization; AID 1768; Potency, µM (highest dose often 61.6 µM), inactives show at the top dose FP activity change, negative = inhibition, usual class: inhibitors; active = well fitted inhibition curve with a large enough effect in the polarisation, with a control signal flat, not every such curve was filed as active; inconclusive = small, poorly fitted or top-dose-only effect, or effect the other way, or a change in a side signal; inactive = no such curve, though single readings can be large or run the other way; the % refers to the polarisation; note: potency is the fitted concentration of half-maximal effect; % of control where 0% means no effect
MLL CXXC-DNA inh = MLL CXXC-DNA interaction inhibition. Potency, µM (top dose mostly 115 µM), for the others: top-dose activity change, negative = inhibition, usual class: inhibitors. Q03164. AID 2662. MLL-CXXC / FITC-HOXA9 DNA fluorescence polarization. 290,000 compounds, 0.037% hits; active = well fitted inhibition curve with a large enough effect in the polarisation, with a control signal flat, not every such curve was filed as active; inconclusive = small, poorly fitted or top-dose-only effect, or effect the other way, or a change in a side signal; inactive = no such curve, though single readings can be large or run the other way; the % refers to the polarisation; note: potency is the fitted concentration of half-maximal effect
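Fluorescence polarization: 7 uM MLL-CXXC (stock) preincubated 5 min with compounds, then 50 nM fluorescein-HOX-A9 DNA (stock) added; 30 min ambient. Buffer 50 mM Tris-HCl pH 7.5, 50 mM NaCl, 1 mM DTT, 0.05% BSA.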
ClpP mod = qHTS Assay for Activators of ClpP; purified B. subtilis ClpP, FRET peptide cleavage, 20 min; Potency, µM (highest dose often 57.5 µM), without a hit: top-dose activity change, negative = active; 340,000 compounds, 1.9% hits; active = well fitted falling curve with a large enough effect; inconclusive = small, poorly fitted or top-dose-only effect; inactive = no such curve, though single readings can be large or run the other way; note: potency is the fitted concentration of half-maximal effect; the source files actives as falling curves though it sought activators and does not explain the sign; nearly all actives have a fitted effect of over 65% in size
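Buffer: 100 mM Tris/HCl pH8, 100 mM KCl, 0.05% low protease BSA, 2.5% glycerol, 0.01% Tween-20. ClpP 10 microg/mL final; 20 min RT; delta FRET normalized to ADEP and DMSO controls.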
Menin-MLL FL inh = inhibitors of human menin-MLL interaction, wild-type MLL peptide; Fluorescence polarization, fluorescein-MLL peptide displacement from menin; FP activity change, % at 61.4 µM; 290,000 tested, under 10 active; active = well fitted curve in the direction sought with a large enough effect in the polarisation, not every such curve was filed as active; inconclusive = small, poorly fitted or top-dose-only effect, or effect the other way, or a change in a side signal; inactive = no such curve, though single readings can be large or run the other way; the % refers to the polarisation; note: % of control where 0% means no effect
MLL CXXC FP-Fl = disrupts human MLL CXXC domain binding to DNA; shares compounds with MLL CXXC-DNA inh; MLL CXXC-DNA binding, fluorescein FP; Potency, µM (titrated, usually from 345 µM), for the others: at the highest dose activity change, negative = inhibition, usual class: inhibitors; 200 compounds, 70% hits; AID 624160; note: potency is the fitted concentration of half-maximal effect; nearly all actives have a fitted effect of over 80% in size
MLL CXXC FP-TR = disrupts human MLL CXXC domain binding to DNA, Texas Red; shares compounds with MLL CXXC-DNA inh; MLL CXXC-DNA binding, Texas Red fluorescence polarization; Potency, µM (top dose mostly 345 µM), without a hit: at the highest dose activity change, negative = inhibition, most hits filed as inhibitors; 200 compounds, 40% hits; AID 624161; note: potency is the fitted concentration of half-maximal effect; % is set by controls: 0 for no effect and ±100 for the full control effect; nearly all actives have a fitted effect of over 75% in size
MLL CXXC TRF = MLL CXXC-DNA interaction inhibition, HTRF readout; MLL CXXC-DNA binding, HTRF, biochemical; 210 compounds, 30% hits; AID 624162; Potency, µM (series often up to 172 µM), for inactives: top-dose activity change, negative = inhibition, hits mostly inhibitors; shares compounds with MLL CXXC-DNA inh; note: % is set by controls: 0 for no effect and ±100 for the full control effect; nearly all actives have a fitted effect of over 80% in size
Numbers without * were called inactive; [ ] = another dose, or the depositor's remark. Unless noted, calls come from the whole dose curve; as a rule, active = well fitted curve in the direction sought with a large enough effect; inconclusive = small, poorly fitted or top-dose-only effect, or another doubt; inactive = no such curve, though single readings can be large; an effect the other way counts as inactive or inconclusive.

How did Cn1nc(-c2ccc(Cl)cc2)nc2c(=O)n(C)c(=O)nc1-2 do in these assays?
PINK1 expr mod: 7.4%; Epigenetic reg: inconclusive; Menin MLL FP TR: inconclusive; MLL CXXC-DNA inh: 31.6µM*; ClpP mod: -6.1%; Menin-MLL FL inh: inconclusive; MLL CXXC FP-Fl: 142µM*; MLL CXXC FP-TR: inconclusive; MLL CXXC TRF: 48.2%

What do the screens show for `CCOC(=O)Nc1nnc(-c2cccc(OC)c2)s1`?
PINK1 expr mod: 0.9%; Epigenetic reg: -1.1%; Menin MLL FP TR: -12.7%; MLL CXXC-DNA inh: 1.9%; ClpP mod: 6.7%; Menin-MLL FL inh: 2.9

Results for COc1ccc(NC2CCCN(C(=O)c3ccc4nccnc4c3)C2)cc1OC (stereo unspecified) ?
PINK1 expr mod: 1.3%; MLL CXXC-DNA inh: 8.1%; ClpP mod: 0.7%

What do the screens show for `COc1ccc(NS(=O)(=O)c2ccc(Cl)s2)cn1`?
PINK1 expr mod: -1.4%; Epigenetic reg: 0.1%; MLL CXXC-DNA inh: inconclusive; ClpP mod: 1.7%; Menin-MLL FL inh: inconclusive; MLL CXXC FP-Fl: 126µM*; MLL CXXC FP-TR: 2.1%; MLL CXXC TRF: 0.2%

Results for COc1cc(/C=C2\C(=O)NN(c3ccc(C)cc3)C2=O)cc([N+](=O)[O-])c1O ?
PINK1 expr mod: 1.3%; Epigenetic reg: -0.6%; Menin MLL FP TR: inconclusive; MLL CXXC-DNA inh: 22.4µM*; Menin-MLL FL inh: 3.2; MLL CXXC FP-Fl: 17.9µM*; MLL CXXC FP-TR: 89.5µM*; MLL CXXC TRF: 97.1%

How did S=C(NCc1ccco1)N/N=C/c1ccncc1 do in these assays?
PINK1 expr mod: -2.0%; Epigenetic reg: -0.4%; MLL CXXC-DNA inh: -10.9%; Menin-MLL FL inh: 3.2

What do the screens show for `C#CCOc1ccc(/C=C2/C(=O)N(c3cccc(C(=O)O)c3)N=C2C)cc1OC`?
PINK1 expr mod: 0.0%; Menin MLL FP TR: inconclusive; MLL CXXC-DNA inh: 44.7µM*; Menin-MLL FL inh: -1.8; MLL CXXC FP-Fl: 44.8µM*; MLL CXXC FP-TR: 71.1µM*; MLL CXXC TRF: 96.8µM*

How did OCCN(CCO)CC(O)COc1ccc2c(c1)OCO2 (stereo unspecified) do in these assays?
PINK1 expr mod: 1.4%; Epigenetic reg: 0.0%; Menin MLL FP TR: -27.9%; MLL CXXC-DNA inh: 2.8%; ClpP mod: 3.2%; Menin-MLL FL inh: -6.4

What do the screens show for `O=C(OCC(=O)N1CCC(Cc2ccccc2)CC1)c1ccccc1NCCO`?
PINK1 expr mod: -3.1%

Results for C1=CC2(C=C1)OC21CCC2(C=CC3(C2)OC3C2CCCCC2)CC1 (stereo unspecified) ?
PINK1 expr mod: 4.4%; ClpP mod: -0.1%

What do the screens show for `COc1ccc(-c2nn(-c3ccccc3)cc2/C=C/C(=O)OCC(=O)Nc2ccc(C#N)cc2)cc1`?
PINK1 expr mod: 7.8%; Epigenetic reg: 2.0%; Menin MLL FP TR: inconclusive; MLL CXXC-DNA inh: inconclusive; ClpP mod: 28.2µM*; Menin-MLL FL inh: 5.9; MLL CXXC FP-Fl: 67.7%; MLL CXXC FP-TR: inconclusive; MLL CXXC TRF: 5.3%

Results for CCCCNC(=O)c1cnc2sc(N3CCCCC3)nn2c1=O ?
PINK1 expr mod: 3.6%; Epigenetic reg: -3.4%; ClpP mod: 4.1%

Results for Nc1ccc2cc3ccc(N)cc3nc2c1 ?
Menin MLL FP TR: -14.8%; MLL CXXC-DNA inh: inconclusive; Menin-MLL FL inh: inconclusive; MLL CXXC FP-Fl: 1.13µM*; MLL CXXC FP-TR: 35.6µM*; MLL CXXC TRF: inconclusive

How did NCCCNc1ccc(Br)cn1 do in these assays?
PINK1 expr mod: 0.1%; ClpP mod: -4.4%

Results for O=c1[nH]c(-[n+]2ccccc2)c(/C=N/NC([S-])=Nc2ccccc2)s1 ?
PINK1 expr mod: -2.0%; Epigenetic reg: -0.1%; MLL CXXC-DNA inh: 35.5µM*; ClpP mod: 1.2%; Menin-MLL FL inh: inconclusive; MLL CXXC FP-Fl: inconclusive; MLL CXXC FP-TR: inconclusive; MLL CXXC TRF: 30.5%

Results for COc1cccc(OC)c1CN1CCC2(CCC(CNC(=O)c3ccccc3)O2)CC1 (stereo unspecified) ?
PINK1 expr mod: 0.1%

What do the screens show for `CC(=O)Oc1ccc2c(c1)Oc1cc(OC(C)=O)ccc1C21OC(=O)c2ccccc21`?
PINK1 expr mod: 0.1%; Epigenetic reg: inconclusive; Menin MLL FP TR: inconclusive; MLL CXXC-DNA inh: inconclusive; ClpP mod: -0.5%; Menin-MLL FL inh: inconclusive; MLL CXXC FP-Fl: 0.0225µM*; MLL CXXC FP-TR: 34.1%; MLL CXXC TRF: 3.0%

What do the screens show for `O=c1[nH]c(S)c(/C=C2\C=Nc3ccccc32)s1`?
PINK1 expr mod: -0.2%; Epigenetic reg: -1.3%; MLL CXXC-DNA inh: 35.5µM*; ClpP mod: 0.7%; Menin-MLL FL inh: inconclusive; MLL CXXC FP-Fl: 126µM*; MLL CXXC FP-TR: inconclusive; MLL CXXC TRF: inconclusive

Results for CCC1CCCN1Cn1cnc2c([nH]c3ccc(Cl)cc32)c1=O (stereo unspecified) ?
PINK1 expr mod: 0.1%; Epigenetic reg: 0.0%; Menin MLL FP TR: 1.7%; MLL CXXC-DNA inh: -5.5%; ClpP mod: -29.8%; Menin-MLL FL inh: -0.3

What do the screens show for `Cc1cccc(NC(=O)CN2C(=O)C3(SCC(=O)N3c3ccccc3)c3ccccc32)c1` (stereo unspecified)?
PINK1 expr mod: -4.8%; Epigenetic reg: 3.4%; ClpP mod: -4.9%
